Compound activity: PubChem, several laboratories
LANA DNA inh: inhibitors of KSHV C-LANA binding to DNA, primary screen, biochemical, fluorescence polarization, FAM-LBS DNA, MBP-C-LANA, single point. inhibition, % at 9 µM. Kaposi's sarcoma herpesvirus LANA C-terminal domain (residues 932-1162) DNA binding. 340,000 compounds, 0.078% hits;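 active = highest replicate inhibition at or above 60% at 9 µM, even if other replicates fall short; inactive = all replicates below 60% inhibition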;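 note: 0% = neutral control wells and 100% = 4 µM acridine orange control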
IDE act: human IDE activators in live cells, primary screen, fluorescence polarization, HEK cells, FAbeta-B substrate. activation, % at 5.96 µM. FAbeta-B cleavage; 0% vehicle, 100% cell-free pure enzyme wells. AID 493087, 2011. Insulin-degrading enzyme (Homo sapiens), P14735. 340,000 compounds, 0.073% hits;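 active = activation above the mean of all tested compounds plus 3 SD, set per screening campaign, cut at about 17% in these data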
Keap1-Nrf2 PPI: Keap1-Nrf2 protein-protein interaction inhibitors, primary screen, biochemical, fluorescence polarization, single point | inhibition, % at 9.4 µM | 340,000 compounds, 0.15% hits | Keap1 Kelch-Nrf2 peptide fluorescence polarization, 1536-well | Kelch-like ECH-associated protein 1 (Homo sapiens), Q14145; in the data active = inhibition above about 12%;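 note: human Keap1 Kelch domain with fluorescein labeled Nrf2 9mer peptide probe; 0% = neutral control wells and 100% = peptide positive control; higher means more block of Keap1 binding to Nrf2 peptide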
IDE inh: human IDE inhibitors in live cells, primary screen, fluorescence polarization, HEK cells, FAbetaB substrate; FAbetaB cleavage; inhibition, % at 5.59 µM; 320,000 compounds, 0.41% hits; AID 434962, 2010;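 active = percent inhibition above the average of all tested compounds plus 3 SD, set per screening campaign, cut at about 16% in these data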;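 note: IDE supplied by intact live HEK cells; FP after avidin binding of uncleaved biotin substrate so inhibition keeps polarization high; 0% = DMSO wells and 100% = 60 µM reference IDE inhibitor Ii1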
cardiac RTF act: cardiac RTF calcium sensitivity activators, primary screen, biochemical, IANBD-TnC fluorescence, EC20 calcium. AID 493008, 2010. activation, % at 7.2 µM. IANBD-labeled TnC RTF fluorescence at EC20 calcium; 0% EC20 calcium, 100% full calcium. 340,000 compounds, 0.24% hits;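 active = activation above the mean over all tested compounds plus 3 SD, cut at about 30% in these data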;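 note: rise in fluorescence read as greater calcium sensitivity of cardiac thin filaments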
Cardiac RTF inh: cardiac RTF calcium sensitivity inhibitors, primary screen, biochemical, IANBD-TnC fluorescence, EC70 calcium. IANBD-labeled cardiac RTF, Ca2+ fluorescence. inhibition, % at 7.15 µM. 340,000 compounds, 0.12% hits. AID 493244, 2011;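 active = inhibition above the mean inhibition of all tested compounds plus 3 SD, cut at about 17% in these data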;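 note: assay run at fixed EC70 calcium of 1.6 mM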
RTF inh confirm: cardiac RTF calcium sensitivity inhibitors, confirmation, biochemical, fluorescence readout | shares compounds with Cardiac RTF inh | AID 504635, 2011 | inhibition, % at 7.15 µM | 360 compounds, 8% hits | reconstituted cardiac thin filaments; in the data active = inhibition above about 18%
The depositor's hits bear a star; / = not tested or not shown; ! = not active in a repeat. Sampled rows, rich in hits. Any-hit rate of the full collection: about 0.81%.

SMILES	LANA DNA inh	IDE act	Keap1-Nrf2 PPI	IDE inh	cardiac RTF act	Cardiac RTF inh	RTF inh confirm
COc1ccc(-c2nnc(SCc3c(C)noc3C)o2)cc1	-1	5	5	-1	0	18*	-4
Cc1cc(C)cc(C(=O)NCC(=O)OCN2C(=O)c3ccccc3C2=O)c1	-1	0	-7	0	1	-10	/
CCN(C(=O)COC(=O)CCC(=O)c1ccc(Cl)cc1)c1c(N)n(Cc2ccccc2)c(=O)[nH]c1=O	-1	6	-3	/	0	-5	/
Cc1c(Cl)cccc1NS(=O)(=O)c1ccc2c(c1)C1C=CCC1C(c1ccc(C(=O)O)cc1)N2 (stereo not drawn)	111*	-3	-3	3	-33	31*	-14
CCCC(=O)N1CCN(c2nc3ccc(Br)cc3s2)CC1	-2	-9	2	15	-5	-3	/
C[n+]1cn(/N=C/c2ccccc2)c2ccccc21	-1	-1	-4	-2	2	4	/
O=[N+]([O-])c1cccc(COc2ccccc2CN2CCCCC2)c1	0	0	-4	/	-2	-4	/
Cc1ccc(NS(=O)(=O)c2ccc(Cl)c(C(=O)O)c2)cc1S(=O)(=O)N1CCOCC1	-1	5	-2	0	2	19*	-3
Cc1ccc(NS(=O)(=O)c2ccc(/C=C/C(=O)O)cc2)cc1Cl	1	-2	1	-6	-1	21*	-7
Cc1ccccc1NC(=O)c1sc(NC(=O)COc2ccccc2)c(C#N)c1C	2	1	-3	-1	-1	18*	-3
COc1ccc(CNC(=O)CCCCCNc2nc(=S)[nH]c3ccccc23)cc1	1	6	-1	0	3	18*	-5
CC(=O)N1c2ccccc2Oc2cc3ccccc3cc21	-1	6	-3	7	1	-7	/
Cc1cnc(NC2=NCCC2)s1	1	2	-2	0	-9	45*	-3
CCn1cc(CNC(=O)C2CCC(=O)N(C3CCCCCC3)C2)cn1 (stereo not drawn)	0	5	9	7	0	-6	/
CN1CCCC(CN2c3ccccc3Sc3ccccc32)C1 (stereo not drawn)	0	3	0	-3	-5	24*	-2
N#Cc1c(F)cccc1N1CCN(Cc2ccc3c(c2)OCO3)CC1	0	1	3	3	-5	18*	-2
COC(=O)CSC(C(=O)Nc1ccc(C)c(C)c1)c1ccccc1 (stereo not drawn)	0	1	-5	-2	-4	-7	/
COc1cc(/C=N/NC(=O)c2c(C)nnn2-c2nonc2N)ccc1O	0	5	-5	-1	-2	17*	5
Cc1nn(CC(=O)NCCCN2CCCC2)c(=O)c2nn(-c3ccccc3)c(C)c12	1	-2	-2	-1	1	19*	-1
Cc1ccccc1N1CCN(C2=NC(=O)/C(=C\c3cccs3)S2)CC1	0	3	1	-4	0	19*	0
O=C(c1ccccc1F)N1CCN(Cc2ccc3c(c2)OCO3)CC1	-1	2	1	2	0	-5	/
COc1ccc(/C=C(\C#N)C(=O)NCCc2ccccc2)cc1OCc1ccccc1	0	-1	-4	9	-2	-3	/
Fc1ccc([C@@H]2CCNC[C@H]2COc2ccc3c(c2)OCO3)cc1	2	3	-2	4	-1	20*!	-2
COc1ccc(COc2cc(-c3cccc(OC)c3)nc3ccc(NC(=O)c4ccc(N(C)C)cc4)cc23)cc1	0	6	-6	2	0	-4	/
COc1ccc(C(=O)N(C)Cc2ccccc2)cc1Br	/	/	/	5	/	/	/
SMILES	LANA DNA inh	IDE act	Keap1-Nrf2 PPI	IDE inh	cardiac RTF act	Cardiac RTF inh	RTF inh confirm
Cc1ccc(C)c(NC(=O)Cc2nc(CNCC(C)C)cs2)c1	-1	2	0	-3	-5	1	/
CCC(Oc1ccccc1)C(=O)Nc1nnc(S(=O)(=O)N2CCCCC2)s1 (stereo not drawn)	/	3	2	-3	-2	18*	-4
CCOc1cc(/C=C2\SC(=S)N(N3CCOCC3)C2=O)ccc1O	1	-4	-4	7	7	-8	/
O=C(c1ccc(Cl)cc1)c1cnc2ccccn12	1	2	-1	1	3	18*	-1
O=[N+]([O-])c1cc([N+](=O)[O-])c(N2CCCCCC2)cc1NCCO	1	14	1	2	0	-3	/
CC(=O)Nc1ccc2ccccc2c1	0	8	0	8	-8	24*	-2
CCc1nnc(NC(=O)OCc2ccccc2)s1	-1	2	-5	3	2	17*	-1
O=c1oc2cccnc2n1CCS(=O)(=O)c1ccc(F)cc1	1	1	-5	8	10	-13	/
O=C(O)/C=C\C(=O)NNC(=O)c1cc(-c2ccccc2)n[nH]1	2	-2	2	7	-1	-6	/
C[C@H](NC(=O)c1ccccc1)C(=O)N1CCN(Cc2ccc3c(c2)OCO3)CC1	-1	4	-1	-4	-1	-5	/
Cc1cc(C)cc(C(=O)Nc2ccncc2)c1	0	1	-4	10	-1	-1	/
O=C(NCc1ccccc1)C1CCC(=O)N(CCCN2CCCC2=O)C1 (stereo not drawn)	0	6	1	-3	-5	-5	/
Cc1cccc(NC(=O)CCSc2ccccn2)c1	1	4	-3	5	-1	18*	0
c1ccc2c(c1)ccc1ncccc12	-1	4	-4	5	-5	18*	-4
Cc1ccc(NC(=O)Cn2nnc3ccccc3c2=O)cc1C	3	8	5	0	-1	18*	-6
O=C(O)c1cc(O)c2c(c1)[C@H]([C@H]1c3cc(C(=O)O)cc(O)c3C(=O)c3c(O[C@@H]4O[C@H](CO)[C@@H](O)[C@H](O)[C@H]4O)cccc31)c1cccc(OC3O[C@H](CO)[C@@H](O)[C@H](O)[C@H]3O)c1C2=O (stereo partly drawn)	14	5	-3	2	-63	53*	102*
Cc1cc(C)c(S(=O)(=O)N(C)CC(=O)NCCN2CCOCC2)c(C)c1	-1	4	4	3	-5	-5	/
O=C(CN1C(=O)/C(=C\c2ccco2)SC1=S)Nc1ccc(O)cc1C(=O)O	64*	-1	-5	3	-9	18*	-3
O=C(CCc1nnc2ccc(N3CCCC3)nn12)Nc1cc(F)ccc1F	0	3	1	0	-5	6	/
